PubChem BioAssay AID1850 (Southern Research Specialized Biocontainment Screening …, 2009)
About 1,000 (0.32%) of roughly 310,000 compounds were called active. A selection follows. Entries with a potency or affinity are not part of this list. Values without a mark were called inactive. How the calls were made is not given here.

Test: Inhibition of PhoP regulon, Salmonella typhi GFP reporter cells, confirmation, 4 h (AID 1850);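 further: 0% = induced wells with vehicle and 100% = uninduced wells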
Details: Salmonella Typhi PhoP-promoter GFP reporter, fluorescence, at 50 µM, active compounds read high

Which inhibition does the source give for `Cc1cc(C)c2nc(C)cc(Nc3ccc(C(=O)NCCO)cc3)c2c1` here?
The inhibition was 1.42%.

Which inhibition does the source give for `COc1ccc2oc(C(=O)OCC(=O)N3CC(C)OC(C)C3)c(C)c2c1` (configuration not stated) here?
The inhibition was 1.14%.

With `O=C1C=C(Nc2cccc3cccnc23)c2ccccc2C1=O` as the compound, how does the inhibition read?
The inhibition was 1.58%.

For `CCOC(=O)c1ccc(NC2=CC(=O)C(=O)c3ccccc32)cc1`, which inhibition is on record?
The inhibition was 0.12%.

For `O=C1C=C(Nc2ccccc2C(=O)O)c2ccccc2C1=O`, which inhibition is on record?
The inhibition was 8.73%.

With `Cc1ccc(NC2=CC(=O)C(=O)c3ccccc32)cc1` as the compound, how does the inhibition read?
Its inhibition is 5.69%.

Which inhibition does the source give for `CS(=O)(=O)N(CC(=O)N1CCC(C(N)=O)CC1)C1CCCCC1` here?
Its inhibition is -1.33%.

Which inhibition does the source give for `CCOC(=O)Cc1csc(NC(=O)c2ccc3ncsc3c2)n1` here?
The inhibition was -6%.

With `COc1ccc(-n2nc(C(=O)NCC(=O)NCc3ccccc3OC)c3ccccc3c2=O)cc1` as the compound, how does the inhibition read?
The inhibition was 8.47%.

With `OCCNc1nc(N2CCN(Cc3ccccc3)CC2)nc2ccccc12` as the compound, how does the inhibition read?
Its inhibition is 1.64%.

For `OCCN1CCN(c2nc(NCc3ccco3)c3ccccc3n2)CC1`, which inhibition is on record?
The inhibition was 3.47%.

Which inhibition does the source give for `c1ccc(CN2CCN(c3nc(N4CCOCC4)c4ccccc4n3)CC2)cc1` here?
The inhibition was -3.61%.

Which inhibition does the source give for `c1ccc(N2CCN(c3nc(NCc4ccco4)c4ccccc4n3)CC2)cc1` here?
The inhibition was 13.6%.

With `O=C(NC(=S)N1CCN(c2ccc([N+](=O)[O-])cc2)CC1)c1ccco1` as the compound, how does the inhibition read?
Its inhibition is -9.69%.

Which inhibition does the source give for `CCC1(c2ccccc2)NC(=O)N(CC(=O)Nc2nnc(C3CC3)s2)C1=O` (configuration not stated) here?
The inhibition was -9.36%.

For `COc1ccc(OC)c2[nH]c(=O)c(CCNS(=O)(=O)c3ccc(C)cc3)cc12`, which inhibition is on record?
Its inhibition is 7.93%.

Which inhibition does the source give for `C#CCOCCOCCOCCNc1nc(N2CCN(C(=O)[C@H]([C@@H](C)CC)n3cc([C@@H](N)CC(C)C)nn3)CC2)nc(N2CCN(C(=O)[C@H](Cc3cc4ccccc4[nH]3)n3cc([C@@H](N)Cc4ccc(O)cc4)nn3)CC2)n1` here?
The inhibition was -29.1%.

Which inhibition does the source give for `C#CCOCCOCCOCCNc1nc(N2CCN(C(=O)[C@H](CCC(=O)O)n3cc(C(N)Cc4ccc(O)cc4)nn3)CC2)nc(N2CCN(C(=O)[C@H](Cc3cc4ccccc4[nH]3)n3cc(C(N)CC(C)C)nn3)CC2)n1` (some centres not stated) here?
Its inhibition is 5.34%.

Which inhibition does the source give for `C#CCOCCOCCOCCNc1nc(N2CCN(C(=O)C(CCC(=O)O)n3cc(C(N)CC(C)C)nn3)CC2)nc(N2CCN(C(=O)C(Cc3cc4ccccc4[nH]3)n3cc(C(N)Cc4ccc(O)cc4)nn3)CC2)n1` (configuration not stated) here?
The inhibition was -1.42%.

With `C#CCOCCOCCOCCNc1nc(N2CCN(C(=O)[C@H](Cc3ccc(O)cc3)n3cc([C@@H](N)C(C)CC)nn3)CC2)nc(N2CCN(C(=O)[C@H](Cc3cc4ccccc4[nH]3)n3cc([C@@H](N)CC(C)C)nn3)CC2)n1` (some centres not stated) as the compound, how does the inhibition read?
Its inhibition is 11%.

With `C#CCOCCOCCOCCNc1nc(N2CCN(C(=O)[C@H]([C@@H](C)CC)n3cc([C@@H](N)Cc4ccc(O)cc4)nn3)CC2)nc(N2CCN(C(=O)[C@H](Cc3cc4ccccc4[nH]3)n3cc([C@@H](N)C(C)CC)nn3)CC2)n1` (some centres not stated) as the compound, how does the inhibition read?
Its inhibition is 17.7%.

Which inhibition does the source give for `C#CCOCCOCCOCCNc1nc(N2CCN(C(=O)C(Cc3ccc(O)cc3)n3cc(C(N)CC(C)C)nn3)CC2)nc(N2CCN(C(=O)C(Cc3cc4ccccc4[nH]3)n3cc(C(N)C(C)CC)nn3)CC2)n1` (configuration not stated) here?
Its inhibition is 18.1%.
